Laboratory results published in PubChem BioAssay AID602253 (Broad Institute, 2012).
Entries with a potency or affinity are not part of this list. Calls of active or inactive are those of the source.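 Rule for the calls: active = compounds lowering polarization whose fitted half-maximal concentration is at most twice their top tested dose; inconclusive = flat curve with 30 to 70 percent inhibition, or poor fit; inactive = the rest.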

What follows are molecules tested against Golgi-associated PDZ and coiled-coil motif-containing protein (Homo sapiens) (UniProt Q9HD26) (assay: CAL PDZ domain peptide-binding inhibitors, dose response, biochemical, fluorescence polarization, Cer-tagged CAL PDZ, dry powder (AID 602253)). Conditions: Purified CAL PDZ, TMR-peptide fluorescence polarization, 1 h; series mostly up to 35 µM; activity change, negative = inhibition: at the top concentration.

Activity change, negative = inhibition, inactive:
O=C(O)CSc1cc(NS(=O)(=O)c2ccc(Cl)cc2)c2ccccc2c1O -5.53%
O=C(O)CSc1cc(NS(=O)(=O)c2ccc(Br)cc2)c2ccccc2c1O -4.08%
COc1ccc(S(=O)(=O)Nc2cc(SCC(=O)O)c(O)c3ccccc23)cc1 -3.93%
CCOc1ccc(S(=O)(=O)Nc2cc(SCC(=O)O)c(O)c3ccccc23)cc1 -2.74%
O=S(=O)(Nc1ccc(O)c2ccccc12)c1ccccc1 -3.92%
O=S(=O)(Nc1cc(Sc2ccccc2)c(O)c2ccccc12)c1ccc(Cl)cc1 -3.34%
